“And” between values parts separate entries of the source, which are not always exact repeats. Equal entries are not always repeated. Inconclusive results are not listed. The source made the active and inactive calls. Unless noted, the call rests on the fitted dose curve.
Each compound was assayed against Ubiquitin carboxyl-terminal hydrolase 1 (Homo sapiens) (UniProt O94782) (assay: Inhibitors of USP1/UAF1: Pilot qHTS (AID 504865; active means well fitted inhibition curve with a large enough effect; further: nearly all actives have a fitted effect of over 35% in size; further: potency means the concentration at half of the fitted maximal effect)). Conditions: purified USP1/UAF1, Ub-rhodamine cleavage fluorescence; series mostly up to 114 µM; activity change, negative = inhibition: at the top concentration.
Sequence of Ubiquitin carboxyl-terminal hydrolase 1 (Homo sapiens) (O94782 whole entry, looked up): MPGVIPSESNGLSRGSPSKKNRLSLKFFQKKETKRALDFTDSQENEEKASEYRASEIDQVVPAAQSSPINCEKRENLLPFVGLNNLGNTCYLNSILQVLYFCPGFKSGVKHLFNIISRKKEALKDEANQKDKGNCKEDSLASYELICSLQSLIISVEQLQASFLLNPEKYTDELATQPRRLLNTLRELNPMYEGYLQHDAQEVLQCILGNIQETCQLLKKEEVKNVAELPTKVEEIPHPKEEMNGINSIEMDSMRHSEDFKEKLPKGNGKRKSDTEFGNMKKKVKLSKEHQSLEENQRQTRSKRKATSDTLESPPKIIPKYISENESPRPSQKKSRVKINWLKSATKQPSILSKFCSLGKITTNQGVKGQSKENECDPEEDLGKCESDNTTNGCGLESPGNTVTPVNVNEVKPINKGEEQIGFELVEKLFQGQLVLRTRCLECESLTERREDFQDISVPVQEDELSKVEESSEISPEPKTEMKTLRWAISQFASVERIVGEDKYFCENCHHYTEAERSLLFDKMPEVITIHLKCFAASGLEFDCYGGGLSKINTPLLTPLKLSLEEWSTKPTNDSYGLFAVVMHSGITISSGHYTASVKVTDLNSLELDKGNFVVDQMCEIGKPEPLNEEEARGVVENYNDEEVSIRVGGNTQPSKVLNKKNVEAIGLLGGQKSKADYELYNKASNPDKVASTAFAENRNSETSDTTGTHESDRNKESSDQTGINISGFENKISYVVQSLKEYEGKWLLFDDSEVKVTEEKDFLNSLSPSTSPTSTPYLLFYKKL
Method in brief: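 Kinetic fluorescence assay: 1nM USP1/UAF1, 15 min compound preincubation, then 150nM Ub-Rho; 480/540 nm.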

SMILES	Potency	activity change, negative = inhibition
CCCCCCCCCCCCCCCC[N+](C)(C)Cc1ccccc1	50.1 µM (active)	–
NCC(=O)O	–	-7.6% (inactive)
COC(=O)c1c(Cl)c(Cl)c(C(=O)OC)c(Cl)c1Cl	–	-4.45% (inactive)
Nc1c2ccccc2nc2ccccc12	inactive	–
OCc1c[nH]c2ccccc12	–	-8.12% (inactive)
Cc1cc(C(C)(C)C)c(O)c(C(C)(C)C)c1	–	-13% (inactive)
Cc1ccc(O)cc1	–	-1.76% (inactive)
Nc1c[n+](N2CCOCC2)no1	–	-17.6% (inactive)
CC(=O)OC/C=C(C)/C=C/C=C(C)/C=C/C1=C(C)CCCC1(C)C	–	-9.74% (inactive)
COc1cc(C=O)ccc1O	–	-5.05% (inactive)
C1N2CN3CN1CN(C2)C3	–	-6.04% (inactive)
C[C@@H](C1=C(CCN(C)C)Cc2ccccc21)c1ccccn1	–	-2.17% (inactive)
O=C(Nc1ccc(Cl)cc1)Nc1ccc(Cl)c(Cl)c1	–	-11% (inactive)
OC(CCCN1CCCCC1)(c1ccccc1)c1ccccc1	–	11.3% [at 54.9 µM] (inactive)
Cc1ncc(CO)c(CO)c1O	–	-13.6% [at 54.9 µM] (inactive)

Each compound was assayed against DNA dC->dU-editing enzyme APOBEC-3G (Homo sapiens) (UniProt Q9HC16) (assay: qHTS for inhibitors of Vif-A3G interactions: Validation (AID 588379; active means well fitted inhibition curve with a large enough effect; further: 0% is about no effect)). Conditions: Vif-A3G protein interaction assay; series mostly up to 46.1 µM; activity change, negative = inhibition: at the top concentration.
Sequence of DNA dC->dU-editing enzyme APOBEC-3G (Homo sapiens) (Q9HC16 whole entry, looked up): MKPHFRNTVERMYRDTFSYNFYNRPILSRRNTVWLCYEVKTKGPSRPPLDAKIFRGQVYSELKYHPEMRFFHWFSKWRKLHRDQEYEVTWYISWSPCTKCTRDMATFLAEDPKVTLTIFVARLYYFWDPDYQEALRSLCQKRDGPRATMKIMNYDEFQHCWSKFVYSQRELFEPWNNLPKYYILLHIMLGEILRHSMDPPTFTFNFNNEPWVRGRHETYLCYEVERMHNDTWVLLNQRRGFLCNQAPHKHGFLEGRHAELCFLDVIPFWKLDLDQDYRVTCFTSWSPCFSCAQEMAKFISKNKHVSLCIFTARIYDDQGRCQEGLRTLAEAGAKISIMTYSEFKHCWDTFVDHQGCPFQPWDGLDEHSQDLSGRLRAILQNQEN
Method in brief: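 Yellow fluorescence (Ex 488, Em 500-530) of Vif-coexpressing HeLa A3G-eYFP cells, scanned by Acumen cytometer, reports blocked A3G degradation. Cells plated at 700/well overnight at 37 deg C before compound addition, then a further overnight compound incubation at 37 deg C.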

SMILES	activity change, negative = inhibition
NCC(=O)O	-3.26% (inactive)
Nc1c[n+](N2CCOCC2)no1	-5.38% (inactive)
COc1cc(C=O)ccc1O	1.93% (inactive)
C[C@@H](C1=C(CCN(C)C)Cc2ccccc21)c1ccccn1	-1.92% (inactive)

What follows are compounds tested against Estrogen receptor (Homo sapiens) (UniProt P03372) (assay: qHTS assay for small molecule antagonists of estrogen receptor alpha signaling (AID 588513; active means well fitted curve in the direction sought with a large enough effect in the signal ratio, with a control signal flat, not every such curve was filed as active; the % refers to the signal ratio; further: on the % scale 0 is the no-effect control and ±100 the full control effect)). Conditions: ER-alpha-UAS-bla HEK293, beta-lactamase ratio, antagonist mode; series mostly up to 76.9 µM; activity, negative = inhibition: at the top concentration.
Sequence of Estrogen receptor (Homo sapiens) (P03372 whole entry, looked up): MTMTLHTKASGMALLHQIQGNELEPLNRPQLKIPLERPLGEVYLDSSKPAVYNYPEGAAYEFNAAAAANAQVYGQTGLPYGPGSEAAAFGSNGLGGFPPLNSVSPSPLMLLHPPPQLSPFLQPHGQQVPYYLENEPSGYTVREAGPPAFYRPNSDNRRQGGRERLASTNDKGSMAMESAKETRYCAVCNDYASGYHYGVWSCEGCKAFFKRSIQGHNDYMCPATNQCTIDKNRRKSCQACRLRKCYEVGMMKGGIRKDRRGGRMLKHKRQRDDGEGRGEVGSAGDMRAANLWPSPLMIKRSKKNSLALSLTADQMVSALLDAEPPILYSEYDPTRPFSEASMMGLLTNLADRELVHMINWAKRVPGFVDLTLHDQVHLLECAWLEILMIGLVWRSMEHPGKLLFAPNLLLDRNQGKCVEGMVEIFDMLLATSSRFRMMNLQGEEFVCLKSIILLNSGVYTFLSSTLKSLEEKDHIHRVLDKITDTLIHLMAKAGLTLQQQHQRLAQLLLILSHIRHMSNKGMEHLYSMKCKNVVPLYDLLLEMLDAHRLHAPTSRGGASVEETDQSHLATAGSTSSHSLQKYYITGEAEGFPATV
Method in brief: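 Cells were plated at 5000/well and incubated 4 h at 37 C. Compounds were added as 1:2 dilution series, duplicates. 17-beta-estradiol (0.5nM final) was added for 18 h before CCF4 detection.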

SMILES	activity, negative = inhibition	outcome
Nc1ccc(O)cc1	-32.3% (inactive)	–
CCCC(=O)c1cc(O)c(O)cc1O	30.2% (inactive)	–
CC(=O)OC/C=C(C)/C=C/C=C(C)/C=C/C1=C(C)CCCC1(C)C	-5.6% (inactive)	–
COc1cc(C=O)ccc1O	–	inactive
CC(C)C(C)(C)C(C)(C)C(C)(C)S	–	inactive

The compounds below were run against Estrogen receptor (Homo sapiens) (UniProt P03372) (assay: qHTS assay for small molecule agonists of estrogen receptor alpha signaling (AID 588514;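 further: 0% = vehicle only and 100% = reference agonist; nearly all actives have a fitted effect of over 70% in size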)). Conditions: ER-alpha-UAS-bla HEK293, beta-lactamase ratio, 18 h, percent of full estradiol response, vehicle zero; series mostly up to 76.8 µM; activation: at the top concentration.
Method in brief: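 EC50 and efficacy came from Hill fits of beta-lactamase reporter signal (CCF4 dye, 2 h at room temperature) scaled between DMSO and 20 nM 17-beta-estradiol. Agonist mode: HEK293 ER-alpha-UAS-bla cells in charcoal/dextran-stripped serum medium, 18 h compound exposure at 37 C.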

SMILES	activation	outcome
COC(=O)c1c(Cl)c(Cl)c(C(=O)OC)c(Cl)c1Cl	2.19% (inactive)	–
CCCC(=O)c1cc(O)c(O)cc1O	-5.02% (inactive)	–
Nc1cccc2c(N)cccc12	–	inactive
CC(=O)OC/C=C(C)/C=C/C=C(C)/C=C/C1=C(C)CCCC1(C)C	-2.41% (inactive)	–
COc1cc(C=O)ccc1O	–	inactive
CC(C)C(C)(C)C(C)(C)C(C)(C)S	–	inactive
O=C(Nc1ccc(Cl)cc1)Nc1ccc(Cl)c(Cl)c1	-8.89% (inactive)	–
O=C(Oc1ccccc1)c1ccccc1O	–	inactive

These compounds were tested against Androgen receptor (Homo sapiens) (UniProt P10275) (assay: qHTS assay for small molecule agonists of androgen receptor signaling (AID 588515; active means well fitted curve in the direction sought with a large enough effect in the signal ratio, with a control signal flat; the % refers to the signal ratio; further: on the % scale 0 is the no-effect control and ±100 the full control effect)). Conditions: AR-UAS-bla HEK293, beta-lactamase ratio, agonist 16 h; active compounds read high.
Sequence of Androgen receptor (Homo sapiens) (P10275 whole entry, looked up): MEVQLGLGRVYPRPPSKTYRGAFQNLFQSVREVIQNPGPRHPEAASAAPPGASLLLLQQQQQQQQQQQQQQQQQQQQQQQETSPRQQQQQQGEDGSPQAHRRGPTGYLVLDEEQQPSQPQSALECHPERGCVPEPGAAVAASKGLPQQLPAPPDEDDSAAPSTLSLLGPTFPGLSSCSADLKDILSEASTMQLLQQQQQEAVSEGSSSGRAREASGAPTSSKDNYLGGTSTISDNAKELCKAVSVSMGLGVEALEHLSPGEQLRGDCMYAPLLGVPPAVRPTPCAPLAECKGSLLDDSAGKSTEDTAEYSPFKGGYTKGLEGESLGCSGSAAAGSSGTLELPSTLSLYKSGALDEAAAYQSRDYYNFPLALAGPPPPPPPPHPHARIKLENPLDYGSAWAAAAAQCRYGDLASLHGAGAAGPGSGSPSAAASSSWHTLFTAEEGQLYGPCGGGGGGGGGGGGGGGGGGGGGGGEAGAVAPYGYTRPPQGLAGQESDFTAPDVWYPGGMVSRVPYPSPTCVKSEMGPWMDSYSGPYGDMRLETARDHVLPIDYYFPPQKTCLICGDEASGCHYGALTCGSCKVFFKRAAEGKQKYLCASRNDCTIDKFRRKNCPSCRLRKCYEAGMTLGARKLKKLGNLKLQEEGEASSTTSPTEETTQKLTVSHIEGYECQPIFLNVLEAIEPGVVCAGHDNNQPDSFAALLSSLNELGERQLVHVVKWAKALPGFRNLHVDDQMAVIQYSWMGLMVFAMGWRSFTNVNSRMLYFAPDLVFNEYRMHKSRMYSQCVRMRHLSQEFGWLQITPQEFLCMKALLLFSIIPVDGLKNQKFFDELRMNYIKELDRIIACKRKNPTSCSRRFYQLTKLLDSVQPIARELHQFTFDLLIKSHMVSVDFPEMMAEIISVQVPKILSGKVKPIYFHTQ
Method in brief: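 Stimulation of an AR-responsive β-lactamase reporter in GripTite HEK293 cells was measured after 16 h compound exposure at 37 °C, via CCF4 fluorescence after 2 h RT. EC50 from Hill fits, normalized to R1881 at 30 nM.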

SMILES	activation
CCCC(=O)c1cc(O)c(O)cc1O	-9.57% (inactive)
Nc1cccc2c(N)cccc12	-5.98% (inactive) and -0.762% (inactive)
OCc1c[nH]c2ccccc12	-13.7% (inactive)
CCN(CC)CCOc1ccc(/C(=C(\Cl)c2ccccc2)c2ccccc2)cc1	-16% (inactive)
CC(C)C(C)(C)C(C)(C)C(C)(C)S	-7.25% (inactive) and 10.8% (inactive)
CCCCCCCCCCCC[N+](C)(C)Cc1ccccc1	-8.21% (inactive)
O=C(c1ccccc1)c1ccccc1	19.2% (inactive) and -0.683% (inactive)

Each compound was assayed against Androgen receptor (Homo sapiens) (UniProt P10275) (assay: qHTS assay for small molecule antagonists of androgen receptor signaling (AID 588516; active means well fitted curve in the direction sought with a large enough effect in the signal ratio, with a control signal flat, not every such curve was filed as active; the % refers to the signal ratio; further: on the % scale 0 is the no-effect control and ±100 the full control effect)). Conditions: AR-UAS-bla HEK293, beta-lactamase ratio, antagonist mode, 16 h; series mostly up to 76.8 µM; activity change, negative = inhibition: at the top concentration.
Method in brief: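 Antagonist-mode qHTS: inhibition of R1881 (10 nM)-driven beta-lactamase expression in GripTite HEK 293 cells is measured after 16 h; values are Hill-derived IC50s normalized between R1881 and DMSO wells.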

SMILES	activity change, negative = inhibition	outcome
OCc1c[nH]c2ccccc12	-24.3% (inactive)	–
CCN(CC)CCOc1ccc(/C(=C(\Cl)c2ccccc2)c2ccccc2)cc1	-16.2% (inactive)	–
COc1cc(C=O)ccc1O	–	inactive
CC(C)C(C)(C)C(C)(C)C(C)(C)S	–	inactive
CCCCCCCCCCCC[N+](C)(C)Cc1ccccc1	-16.2% (inactive)	–
O=C(c1ccccc1)c1ccccc1	–	inactive

What follows are compounds tested against Bile acid receptor (Homo sapiens) (UniProt Q96RI1) (assay: qHTS assay for small molecule antagonists of farnesoid X receptor signaling (AID 588526; further: on the % scale 0 is the no-effect control and ±100 the full control effect)). Conditions: HEK293T FXR-UAS-bla, beta-lactamase ratio, antagonist mode; series mostly up to 76.7 µM; activity change, negative = inhibition: at the top concentration.
Sequence of Bile acid receptor (Homo sapiens) (Q96RI1 whole entry, looked up): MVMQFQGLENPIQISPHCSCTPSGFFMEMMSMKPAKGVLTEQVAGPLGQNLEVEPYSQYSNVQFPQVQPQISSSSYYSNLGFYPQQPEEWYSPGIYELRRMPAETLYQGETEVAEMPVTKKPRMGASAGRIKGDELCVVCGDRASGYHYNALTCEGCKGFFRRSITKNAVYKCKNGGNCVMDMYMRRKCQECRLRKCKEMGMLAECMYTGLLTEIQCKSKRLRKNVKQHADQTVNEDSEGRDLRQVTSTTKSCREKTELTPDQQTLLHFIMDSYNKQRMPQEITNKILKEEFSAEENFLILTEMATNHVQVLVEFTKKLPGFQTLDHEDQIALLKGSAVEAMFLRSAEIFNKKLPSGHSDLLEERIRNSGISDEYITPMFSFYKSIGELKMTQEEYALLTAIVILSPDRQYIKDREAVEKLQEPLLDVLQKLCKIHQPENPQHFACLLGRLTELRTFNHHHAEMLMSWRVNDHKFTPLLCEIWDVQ
Method in brief: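 Antagonist mode: titrated compounds tested against chenodeoxycholic acid stimulation (normalized to 50 uM CDCA and DMSO) in GeneBLAzer HEK293T cells for 16 h. Beta-lactamase read by CCF4 fluorescence; IC50 from Hill fits.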

SMILES	outcome	activity change, negative = inhibition
c1ccc2occc2c1	inactive	–
COC(=O)c1c(Cl)c(Cl)c(C(=O)OC)c(Cl)c1Cl	–	5.98% (inactive)
Nc1ccc(O)cc1	–	8.64% (inactive)
CCCC(=O)c1cc(O)c(O)cc1O	–	4.06% (inactive)
Nc1cccc2c(N)cccc12	inactive	–
OCc1c[nH]c2ccccc12	–	-14.1% (inactive)
Cc1cc(C(C)(C)C)c(O)c(C(C)(C)C)c1	–	-7.31% (inactive)
O=C(Oc1ccccc1)c1cccc(C(=O)Oc2ccccc2)c1	–	-4.95% (inactive)
Cc1ccc(O)cc1	–	-5.01% (inactive)
COc1cc(C=O)ccc1O	–	-6.84% (inactive)
CCCCCCCCCCCC[N+](C)(C)Cc1ccccc1	–	-7.69% (inactive)
O=C(NO)c1ccccc1	–	6.81% (inactive)
Oc1ccccc1	inactive	–
O=C(c1ccccc1)c1ccccc1	inactive	–
CC(C)(C)c1ccc(O)c(O)c1	–	-10.5% (inactive)
Cc1ncc(CO)c(CO)c1O	–	4.02% (inactive)

Source: PubChem BioAssay (NCATS)
